# PubChem BioAssay (EPA / NIEHS)
# Values joined by “and” are separate entries in the source; they are usually repeats but may differ in a detail not shown here. Identical values can stand only once. Inconclusive results are not listed. Some compounds were tested as several samples or in several runs, with calls that do not always agree. Active and inactive are the calls of the source. The calls were made as follows, unless noted: active = hit-call score of the fitted dose curve at least 0.9, where 1 is the maximum; inactive = score below 0.9.
# Key:
# [1] = read-out: Interleukin 17F (IL17F), IL17F (gene 112744); assay: BSK_BT_xIL17F: BioMAP Diversity Plus: BT Assay for Interleukin 17F (IL17F) Biomarker Activity (AID 2284243); details: primary human B cells with PBMC
# In short: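 Luminex readout of IL-17F secretion, 24 h; cells: human B cells with PBMC; positive-direction analysis, DMSO control.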
# [2] = read-out: Actin alpha 1 (ACTA1), ACTA1 (gene 58); assay: BSK_MyoF_ACTA1: BioMAP Diversity Plus: MyoF Assay for Actin alpha 1 (ACTA1) Biomarker Activity (AID 2284244); details: primary human lung fibroblasts
# In short: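 alpha-SMA levels read by ELISA against DMSO baseline, 24 h post-dose, in primary human lung fibroblasts. Parallel cultures stained with 0.1% SRB after 10% TCA fixation (560 nm) to flag overt cytotoxicity.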
# [3] = read-out: Interleukin 2 (IL2), IL2 (gene 3558); assay: BSK_BT_xIL2: BioMAP Diversity Plus: BT Assay for Interleukin 2 (IL2) Biomarker Activity (AID 2284245); details: primary human B cells with PBMC
# In short: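 Secreted IL-2 was read by Luminex xMAP from B cells co-cultured with PBMC (human primary) 24 h post-dosing; activity was analysed as gain of signal relative to DMSO vehicle.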
# [4] = read-out: Basic fibroblast growth factor (bFGF), FGF2 (gene 2247); assay: BSK_MyoF_bFGF: BioMAP Diversity Plus: MyoF Assay for Basic fibroblast growth factor (bFGF) Biomarker Activity (AID 2284246); details: primary human lung fibroblasts
# In short: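 bFGF was measured by ELISA in primary human lung fibroblasts 24 h after chemical addition. Signal was analysed as positive-direction change relative to DMSO baseline.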
# [5] = read-out: Collagen IV, COL4A1 (gene 1282); assay: BSK_MyoF_CollagenIV: BioMAP Diversity Plus: MyoF Assay for Collagen IV Biomarker Activity (AID 2284247); details: primary human lung fibroblasts
# In short: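 Collagen IV quantified by ELISA in human lung fibroblast cultures 24 h after chemical treatment, with DMSO as baseline. Parallel SRB staining (0.1% SRB after TCA fixation, 560 nm) flags overt cytotoxicity.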
# [6] = read-out: Monokine induced gamma interferon (MIG), CXCL9 (gene 4283); assay: BSK_KF3CT_MIG: BioMAP Diversity Plus: KF3CT Assay for Monokine induced gamma interferon (MIG) Biomarker Activity (AID 2284248); details: primary human keratinocytes with fibroblasts
# In short: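 MIG in dosed human skin co-cultures was measured by ELISA at 24 h, relative to DMSO.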
# [7] = read-out: Collagen I, COL1A1 (gene 1277); assay: BSK_hDFCGF_CollagenI: BioMAP Diversity Plus: hDFCGF Assay for Collagen I Biomarker Activity (AID 2284250); details: primary human foreskin fibroblasts
# In short: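 Collagen I quantified by ELISA 24 h after chemical dosing of human dermal fibroblast primary cells, with parallel SRB staining (0.1%, TCA-fixed, 560 nm) for overt cytotoxicity.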
# [8] = read-out: Interferon-inducible T-cell alpha chemoattractant (ITAC), CXCL11 (gene 6373); assay: BSK_hDFCGF_ITAC: BioMAP Diversity Plus: hDFCGF Assay for Interferon-inducible T-cell alpha chemoattractant (ITAC) Biomarker Activity (AID 2284251); details: primary human foreskin fibroblasts
# In short: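 Chemical dosing of primary human foreskin fibroblast cultures preceded ELISA measurement of I-TAC at 24 h. Response was analysed in the positive direction using DMSO as baseline, while parallel SRB staining measured cytotoxicity.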
# [9] = read-out: Plasminogen activator inhibitor-1 (PAI1), SERPINE1 (gene 5054); assay: BSK_KF3CT_PAI1: BioMAP Diversity Plus: KF3CT Assay for Plasminogen activator inhibitor-1 (PAI1) Biomarker Activity (AID 2284252); details: primary human keratinocytes with fibroblasts
# In short: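 PAI-1 levels quantified by ELISA after 24 h compound exposure of primary human skin keratinocytes co-cultured with fibroblasts. Activity is the gain relative to DMSO; cytotoxicity tracked in parallel cultures via SRB staining.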
# [10] = read-out: Monocyte Chemoattractant Protein-1 (MCP1), CCL2 (gene 6347); assay: BSK_IMphg_MCP1: BioMAP Diversity Plus: IMphg Assay for Monocyte Chemoattractant Protein-1 (MCP1) Biomarker Activity (AID 2284253); details: primary human endothelial cells with macrophages
# In short: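 ELISA readout of MCP-1 at 24 hours in IMphg co-cultures of venular endothelial cells and macrophages, normalised to DMSO; parallel cultures stained with sulforhodamine B for overt cytotoxicity.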
# [11] = read-out: Interleukin-8 (IL8), CXCL8 (gene 3576); assay: BSK_KF3CT_IL8: BioMAP Diversity Plus: KF3CT Assay for Interleukin-8 (IL8) Biomarker Activity (AID 2284254); details: primary human keratinocytes with fibroblasts
# In short: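 Using parallel SRB-stained cultures to flag overt toxicity, the study quantified IL-8 by ELISA in human keratinocyte–foreskin fibroblast co-cultures 24 h after dosing, with DMSO as negative control and baseline.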
# [12] = read-out: Plasminogen activator inhibitor-1 (PAI1), SERPINE1 (gene 5054); assay: BSK_MyoF_PAI1: BioMAP Diversity Plus: MyoF Assay for Plasminogen activator inhibitor-1 (PAI1) Biomarker Activity (AID 2284256); details: primary human lung fibroblasts;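 also: PAI-1 protein level measured by ELISA in fibroblast cultures; PAI-1 read 24 h after compound addition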
# In short: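 In this multiplexed primary-cell system, fibroblasts from human lung received compound for 24 h before ELISA detection of PAI-1; overt toxicity was checked by SRB (0.1%, TCA-fixed, 560 nm) in parallel wells.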
# CD69, CD69 (gene 969) = assay: BSK_IMphg_CD69: BioMAP Diversity Plus: IMphg Assay for CD69 Biomarker Activity (AID 2284257); details: primary human endothelial cells with macrophages
# In short: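 Readout is ELISA for CD69 in primary human venular endothelial cell/macrophage co-culture, taken at 24 h post-dosing. SRB staining of parallel cultures gauged overt cytotoxicity; signal increase versus DMSO defined activity.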
# [13] = read-out: Eotaxin 3, CCL26 (gene 10344); assay: BSK_BF4T_Eotaxin3: BioMAP Diversity Plus: BF4T Assay for Eotaxin 3 Biomarker Activity (AID 2284258); details: primary human bronchial epithelial cells with fibroblasts
# In short: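 ELISA measurement of Eotaxin-3 after 24 h chemical exposure in a bronchial epithelial/dermal fibroblast co-culture, with DMSO as baseline. Parallel SRB staining (0.1% SRB after 10% TCA fixation, 560 nm) flagged overt cytotoxicity.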
# [14] = read-out: Monocyte Chemoattractant Protein-1 (MCP1), CCL2 (gene 6347); assay: BSK_BF4T_MCP1: BioMAP Diversity Plus: BF4T Assay for Monocyte Chemoattractant Protein-1 (MCP1) Biomarker Activity (AID 2284259); details: primary human bronchial epithelial cells with fibroblasts
# In short: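 MCP-1 ELISA readout taken 24 h after dosing in the BF4T system (bronchial epithelial cells plus dermal fibroblasts). Parallel SRB total-protein staining flagged cytotoxicity; DMSO served as baseline, positive fitting direction.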
# [15] = read-out: Intercellular Adhesion Molecule 1 (ICAM1), ICAM1 (gene 3383); assay: BSK_BF4T_ICAM1: BioMAP Diversity Plus: BF4T Assay for Intercellular Adhesion Molecule 1 (ICAM1) Biomarker Activity (AID 2284260); details: primary human bronchial epithelial cells with fibroblasts
# In short: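 ICAM-1 levels measured by ELISA after 24 h chemical treatment of bronchial epithelial cell/dermal fibroblast co-cultures, read against DMSO baseline. Overt cytotoxicity checked in parallel cultures by sulforhodamine B staining.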
# [16] = read-out: Macrophage Inflammatory Protein-1 Alpha (MIP1a), CCL3 (gene 6348); assay: BSK_IMphg_MIP1a: BioMAP Diversity Plus: IMphg Assay for Macrophage Inflammatory Protein-1 Alpha (MIP1a) Biomarker Activity (AID 2284255); details: primary human endothelial cells with macrophages
# In short: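 MIP-1a protein levels were quantified by ELISA after 24 h treatment of human endothelial cell–macrophage co-cultures, compared with DMSO. Parallel cultures were fixed with TCA and stained with 0.1% SRB to gauge overt cytotoxicity.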
# [17] = CCTE_Mundy_HCI_hNP1_CellTiter: CCTE's Cell Titer-Glo 2 Assay in human neuroprogenitor cells for Viability, Mundy Lab (AID 2284241; active = hit-call score of the fitted dose curve at least 0.9, where 1 is the maximum)
# In short: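 Measures ATP content in human neural progenitors derived from WA09 embryonic cells. Read-out at 26.5 hours after dosing, with DMSO serving as the negative control and baseline.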
# [18] = read-out: Vascular cell adhesion molecule 1 (VCAM1), VCAM1 (gene 7412); assay: BSK_BF4T_VCAM1: BioMAP Diversity Plus: BF4T Assay for Vascular cell adhesion molecule 1 (VCAM1) Biomarker Activity (AID 2284249); details: primary human bronchial epithelial cells with fibroblasts
# In short: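 Cell-surface VCAM-1 quantified by ELISA after 24 h chemical exposure of human bronchial epithelial/dermal fibroblast co-cultures, with SRB staining in parallel wells for cytotoxicity; DMSO baseline, positive-direction fitting.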
structure (smiles),measurement,setting,value
O=C(O)C(F)(F)C(F)(F)C(F)(F)C(F)(F)C(F)(F)C(F)(F)C(F)(F)C(F)(F)C(F)(F)C(F)(F)C(F)(F)C(F)(F)C(F)(F)F,outcome,[1],inactive
same,outcome,[2],inactive
same,outcome,[3],inactive
same,outcome,[4],inactive
same,outcome,[5],inactive
same,outcome,[6],inactive
same,outcome,[7],inactive
same,AC50,[8],5.22 µM (active)
same,outcome,[8],inactive
same,outcome,[9],inactive
same,outcome,[10],inactive
same,outcome,[11],inactive
same,outcome,[12],inactive
same,outcome,"CD69, CD69 (gene 969)",inactive
same,outcome,[13],inactive
same,outcome,[14],inactive
same,outcome,[15],inactive
O=C(O)C(F)(F)C(F)(F)C(F)(F)C(F)(F)C(F)(F)C(F)(F)C(F)(F)C(F)(F)C(F)(F)C(F)(F)C(F)(F)C(F)(F)F,outcome,[1],inactive
same,AC50,[2],0.786 µM (active)
same,outcome,[2],inactive
same,outcome,[3],inactive
same,outcome,[4],inactive
same,outcome,[5],inactive
same,AC50,[6],20.5 µM (active)
same,outcome,[6],inactive
same,outcome,[7],inactive
same,AC50,[8],3.49 µM (active)
same,outcome,[8],inactive
same,outcome,[9],inactive
same,outcome,[10],inactive
same,outcome,[11],inactive
same,outcome,[16],inactive
same,outcome,[12],inactive
same,outcome,"CD69, CD69 (gene 969)",inactive
same,outcome,[13],inactive
same,outcome,[14],inactive
same,outcome,[15],inactive
O=C(CC(=O)C(F)(F)C(F)(F)F)C(F)(F)F,outcome,[17],inactive
same,AC50,[1],20.8 µM (active)
same,outcome,[1],inactive
same,outcome,[2],inactive
same,outcome,[3],inactive
same,outcome,[4],inactive
same,outcome,[5],inactive
same,outcome,[6],inactive
same,outcome,[18],inactive
same,outcome,[7],inactive
same,outcome,[8],inactive
same,outcome,[9],inactive
same,outcome,[10],inactive
same,outcome,[11],inactive
same,outcome,[16],inactive
same,outcome,[12],inactive
same,outcome,"CD69, CD69 (gene 969)",inactive
same,outcome,[13],inactive
same,outcome,[14],inactive
same,outcome,[15],inactive
OCC(F)(F)C(F)(F)C(F)(F)C(F)(F)C(F)(F)C(F)(F)F,AC50,[1],43.8 µM (active) and 40.2 µM (active)
same,outcome,[2],inactive
same,outcome,[3],inactive
same,outcome,[4],inactive
same,outcome,[5],inactive
same,outcome,[6],inactive
same,outcome,[7],inactive
same,AC50,[8],49.4 µM (active)
same,outcome,[8],inactive
same,outcome,[9],inactive
same,outcome,[10],inactive
same,outcome,[11],inactive
same,outcome,[16],inactive
same,outcome,[12],inactive
same,outcome,"CD69, CD69 (gene 969)",inactive
same,outcome,[13],inactive
same,outcome,[14],inactive
same,outcome,[15],inactive
FC(F)(F)C(F)(F)C(F)(F)C(F)(F)C(F)(F)C(F)(F)C(F)(F)C(F)(F)CCS,outcome,[17],inactive
same,outcome,[1],inactive
same,outcome,[2],inactive
same,outcome,[3],inactive
same,outcome,[4],inactive
same,outcome,[5],inactive
same,outcome,[6],inactive
same,outcome,[7],inactive
same,outcome,[8],inactive
same,outcome,[9],inactive
same,outcome,[10],inactive
same,outcome,[11],inactive
same,outcome,[12],inactive
same,outcome,"CD69, CD69 (gene 969)",inactive
same,outcome,[13],inactive
same,outcome,[14],inactive
same,outcome,[15],inactive
